This is one part of a sample in which hits are shown more often than they occur.
Shiga inhibitor = A qHTS for Small Molecule Inhibitors of Shiga Toxin | Vero cells, Shiga toxin protein synthesis inhibition reporter | inhibition, % at 38.7 µM | 290,000 tested, 9.2% active; in the data active = inhibition mostly above about 28%, no sharp cut-off; inactive = mostly below about 43%; note: 0% is about no effect
RE007 growth inh = qHTS Assay for Inhibitors of the HIV-1 protein Vpr; S. pombe RE007 Vpr strain, BacTiter-Glo ATP luminescence, 24 h; Potency, µM (series often up to 92.2 µM), without a hit: at the highest dose activity change, negative = less growth, most hits filed as inhibitors; 360,000 tested, 0.21% active; AID 651644, 2012; active = well fitted falling curve with a large enough effect; inconclusive = small, poorly fitted or top-dose-only effect; inactive = no such curve, though single readings can be large or run the other way; note: potency is the fitted concentration of half-maximal effect; % is set by controls: 0 for no effect and ±100 for the full control effect; nearly all actives have a fitted effect of over 50% in size
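Fission yeast strain RE007, carrying one chromosomally integrated HIV-1 vpr copy, was seeded at OD 0.01 in PMG+AL medium with 23 nL pinned compound. After 24 h at 30 °C and 99% humidity, viability was read by BacTiter-Glo luminescence.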
TbPYK inhibitor = qHTS of Trypanosoma Brucei Inhibitors; TbPYK enzyme, Kinase-Glo Plus ATP luminescence, 45 min; Potency, µM (titrated, usually from 76.8 µM), for the others: at the highest dose activity, negative = inhibition, hits mostly inhibitors; 410,000 tested, 0.12% active; note: potency is the fitted concentration of half-maximal effect; % is set by controls: 0 for no effect and ±100 for the full control effect; nearly all actives have a fitted effect of over 50% in size
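Activity of T. brucei pyruvate kinase was followed by Kinase-Glo Plus luminescence after the enzyme reacted 45 min at room temperature with 130 uM ADP (final) and substrate. Test compounds were added before ADP at multiple concentrations.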
LmPK inhibitor = qHTS Assay for Inhibitors of Leishmania Mexicana Pyruvate Kinase (LmPK); Q27686; purified LmPK, Kinase-Glo ATP luminescence, 1 h; Potency, µM (highest dose often 57.5 µM), for inactives: top-dose activity change, negative = inhibition, actives largely listed as inhibitors; 290,000 tested, 0.37% active; note: potency is the fitted concentration of half-maximal effect; % is set by controls: 0 for no effect and ±100 for the full control effect
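Kinase-Glo luminescence read after 1 h RT reaction of 0.1 nM LmPK with 0.5 mM PEP and 0.1 mM ADP. Activity scaled between uninhibited and enzyme-free controls.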
Giardia FBPA inh-1 = qHTS Assay for Inhibitors of Fructose-1,6-bisphosphate Aldolase from Giardia Lamblia; A8B2U2; purified Giardia FBPA; Potency, µM (doses to about 59.6 µM), for the others: at the top dose activity, negative = inhibition, most hits filed as inhibitors; 290,000 tested, 0.71% active; note: potency is the fitted concentration of half-maximal effect; % is set by controls: 0 for no effect and ±100 for the full control effect; nearly all actives have a fitted effect of over 55% in size
Target sequence (A8B2U2 whole entry, looked up): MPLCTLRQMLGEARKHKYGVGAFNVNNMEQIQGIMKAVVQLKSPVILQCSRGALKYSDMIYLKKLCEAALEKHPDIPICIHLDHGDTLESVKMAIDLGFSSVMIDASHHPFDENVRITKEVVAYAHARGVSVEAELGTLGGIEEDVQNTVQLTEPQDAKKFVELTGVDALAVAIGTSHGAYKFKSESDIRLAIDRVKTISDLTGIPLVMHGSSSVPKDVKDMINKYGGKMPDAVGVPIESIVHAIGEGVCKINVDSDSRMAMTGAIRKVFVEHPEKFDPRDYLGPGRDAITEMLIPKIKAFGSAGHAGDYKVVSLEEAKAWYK
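Giardia FBPA (40 nM reagent) was preincubated 10 min at RT with compound (up to 57.5 uM final), then substrate plus GAPDH/TPI/NAD/arsenate coupling system with diaphorase/resazurin was added; resorufin fluorescence (525/598 nm) was read after 20 min.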
CHX counter = Cycloheximide Counterscreen for Small Molecule Inhibitors of Shiga Toxin; cell reporter, cycloheximide protein synthesis inhibition counterscreen; max response, %; 300,000 tested, 12% active; in the data active = max response mostly above about 13%, no sharp cut-off; inactive = mostly below about 14%; note: read at 38.3 µM for the half of the compounds with a filed dose; 0% is about no effect
Giardia growth = qHTS Assay for Inhibitors of Fructose-1,6-bisphosphate Aldolase from Giardia Lamblia: Giardia lamblia growth inhibition; shares compounds with Giardia FBPA inh-1; Giardia lamblia trophozoite growth inhibition; Potency, µM (titrated, usually from 57.5 µM), for the others: top-dose activity change, negative = inhibition, hits mostly inhibitors; 1,500 tested, 5% active; AID 2785, 2010;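 note: potency is the fitted concentration of half-maximal effect; trophozoites exposed to compound for 48 h at 37 °C; % is set by controls: 0 for no effect and ±100 for the full control effect; nearly all actives have a fitted effect of over 70% in size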
Mammal cell tox = qHTS Assay for Inhibitors of Fructose-1,6-bisphosphate Aldolase from Giardia Lamblia: Mammalian cellular toxicity. shares compounds with Giardia FBPA inh-1. mammalian cell viability counter-screen, qHTS. Potency, µM (highest dose often 57.5 µM), without a hit: top-dose viability change, negative = toxicity, actives largely listed as inhibitors. 1,500 tested, 4% active. AID 2786, 2010;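 note: Chinese hamster ovary cells used as mammalian cytotoxicity surrogate; viability measured as cellular ATP by luminescence; potency is the fitted concentration of half-maximal effect; compound exposure lasted 48 h before reading; % is set by controls: 0 for no effect and ±100 for the full control effect; nearly all actives have a fitted effect of over 60% in size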
Giardia FBPA inh-2 = qHTS Assay for Inhibitors of Fructose-1,6-bisphosphate Aldolase from Giardia Lamblia: Primary screen confirmation; 1,500 tested, 5% active; purified Giardia aldolase enzyme activity, qHTS; Potency, µM (titrated, usually from 57.5 µM), inactives show top-dose activity change, negative = inhibition, hits mostly inhibitors; shares compounds with Giardia FBPA inh-1; note: potency is the fitted concentration of half-maximal effect; % is set by controls: 0 for no effect and ±100 for the full control effect; nearly all actives have a fitted effect of over 45% in size
Rabbit FBPA inh = qHTS Assay for Inhibitors of Fructose-1,6-bisphosphate Aldolase from Giardia Lamblia: Rabbit FBPA Selectivity; Potency, µM (doses to about 57.5 µM), inactives show at the top dose activity, negative = inhibition, usual class: inhibitors; shares compounds with Giardia FBPA inh-1; 1,500 tested, 4% active; Rabbit muscle FBPA enzyme inhibition, selectivity counter-screen; note: potency is the fitted concentration of half-maximal effect; % is set by controls: 0 for no effect and ±100 for the full control effect; nearly all actives have a fitted effect of over 60% in size
Target sequence (P00883 whole entry, looked up): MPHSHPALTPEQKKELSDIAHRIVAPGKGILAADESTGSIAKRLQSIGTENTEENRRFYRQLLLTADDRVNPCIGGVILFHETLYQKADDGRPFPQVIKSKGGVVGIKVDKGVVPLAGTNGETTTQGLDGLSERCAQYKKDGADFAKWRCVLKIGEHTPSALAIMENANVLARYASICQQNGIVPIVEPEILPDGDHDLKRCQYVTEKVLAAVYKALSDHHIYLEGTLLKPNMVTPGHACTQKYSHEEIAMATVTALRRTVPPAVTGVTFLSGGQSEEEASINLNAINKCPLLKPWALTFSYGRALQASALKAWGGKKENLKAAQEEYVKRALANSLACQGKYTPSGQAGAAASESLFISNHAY
GAPDH coupling = qHTS Assay for Inhibitors of Fructose-1,6-bisphosphate Aldolase from Giardia Lamblia: Coupling assay counterscreen confirmation | shares compounds with Giardia FBPA inh-1 | GAPDH coupling enzyme counterscreen, biochemical, qHTS | Potency, µM (series often up to 57.5 µM), for inactives: top-dose activity change, negative = inhibition, hits mostly inhibitors | 1,500 tested, 6% active; note: potency is the fitted concentration of half-maximal effect; % is set by controls: 0 for no effect and ±100 for the full control effect; nearly all actives have a fitted effect of over 55% in size
Active calls of the source: *; ? = inconclusive; / = no result given; [ ] = dose if it differs, or a comment. Unless noted, calls come from the whole dose curve; as a rule, active = well fitted curve in the direction sought with a large enough effect; inconclusive = small, poorly fitted or top-dose-only effect, or another doubt; inactive = no such curve, though single readings can be large; an effect the other way counts as inactive or inconclusive.

SMILES | Shiga inhibitor | RE007 growth inh | TbPYK inhibitor | LmPK inhibitor | Giardia FBPA inh-1 | CHX counter | Giardia growth | Mammal cell tox | Giardia FBPA inh-2 | Rabbit FBPA inh | GAPDH coupling
O=C(CNCc1ccco1)Nc1cccc(S(=O)(=O)N2CCCCC2)c1 | 8 | 1% | -15% | -1% | 18µM* | -3 | -4%[10.4 µM] | -7% | 5% | 0% | 7%
CC1CCN(C(=O)c2cc(-c3ccc(Cl)c(Cl)c3)on2)CC1 | 20 | -18% | -3% | 2% | -2% | 1 | / | / | / | / | /
O=C(N/N=C/c1ccccn1)c1cccc([N+](=O)[O-])c1 | 55* | 3% | 5% | -1% | 16µM* | 8.8* | -27% | ? | 15% | -3% | 8%
Cc1cccc(-n2cnc(C(=O)O)c2)n1 | -5 | 12% | 2% | -3% | 20µM* | -3 | 10%[10.4 µM] | 22% | 2% | -2% | 4%
COc1ccc(C2CC(=O)N3CN(c4ccccc4F)CSC3=C2C#N)cc1OC (stereo unspecified) | -26 | -2% | 3.2µM* | 6% | 2.8µM* | -6 | ? | 5% | ? | 32µM* | ?
Cc1nc(C(F)(F)F)c(C(=O)N/N=C(\N)c2ccccn2)s1 | 12 | 4% | -3% | -2% | 4.5µM* | 8 | 32µM* | 40µM* | ? | -21% | -26%
CCc1ccc2nc(N(Cc3cccnc3)C(=O)Cc3ccccc3)sc2c1 | / | / | -5% | / | / | / | / | / | / | / | /
CCc1cccc(C)c1NC(=O)c1ccc2c(c1)CCN2S(=O)(=O)c1ccc(Cl)cc1 | / | / | -8% | / | / | / | / | / | / | / | /
Cc1cc(C)c(C)c(OCC(=O)O/N=C(\N)c2ccncc2)c1 | -4 | -4% | 3% | -2% | 4% | -2 | / | / | / | / | /
O=C(/C=C/c1ccco1)NC(=S)Nc1cccc(-c2nc3ccccc3s2)c1 | / | -27% | -4% | / | / | / | / | / | / | / | /
COC(=O)Cc1[nH]n(-c2nc3ccccc3s2)c(=O)c1C(C)=Nc1ccc(Cl)cc1 | 70* | ? | -14% | -22% | 16µM* | 39* | ? | -24% | 3% | 18% | 13%
CCOC(=O)C1C(C(=O)OC)=C(C(=O)OC)c2ccccc2N1S(=O)(=O)C(F)(F)F (stereo unspecified) | 18 | 2% | 3% | / | -1% | 6 | / | / | / | / | /
COc1cc(CN2CCC(C(=O)NCC(C)(C)CN(C)C)CC2)ccc1OCc1ccccc1 | / | -10% | 12% | -7% | 22µM* | 13 | ? | -20% | 9% | 6% | 11%
CCCC(C)c1nnc(NC(=O)c2cc(C(=O)OC)cc([N+](=O)[O-])c2)s1 (stereo unspecified) | -13 | -3% | ? | 0% | 18µM* | -1 | ? | -3% | -17% | 2% | 6%
O=C(NCc1ccccc1Cl)NCc1ccccc1Cl | -3 | 6% | -1% | 4% | 2% | 1 | / | / | / | / | /
O=C(O)c1ncn(Cc2ccccc2)c1C(=O)O | -2 | -8% | 0% | -8% | 7.9µM* | -4 | ? | -4% | 7% | 3% | 6%
Cc1cc(Sc2nc(N)ncc2[N+](=O)[O-])ncn1 | -7 | 7% | 11% | 0% | 18µM* | 5 | -6%[10.4 µM] | ? | 1% | 15% | 0%
COc1cccc(C(=O)NCCCNC(=O)c2cccc(OC)c2)c1 | / | -3% | -8% | 1% | 0% | 2 | / | / | / | / | /
CC(=O)Nc1nonc1-c1nnc(SCc2ccccc2Cl)n1C | / | / | 0% | / | / | / | / | / | / | / | /
CCn1c(O)c(C(c2ccccn2)c2c(O)n(CC)c(=S)[nH]c2=O)c(=O)[nH]c1=S | -10 | 4% | -23% | -6% | 18µM* | -1 | 18%[10.4 µM] | 5% | -6% | 12% | 11%
CCNC(=S)NNc1ccccc1 | 28 | ? | -8% | 3% | 11µM* | 9 | -13%[10.4 µM] | 11% | 3% | 11% | 2%
O=C(N/N=C/c1ccccn1)c1cc([N+](=O)[O-])cc([N+](=O)[O-])c1 | -5 | -11% | -11% | 0% | 10µM* | 8 | 25µM* | ? | 1% | -8% | -6%
COc1ccccc1Cn1ccn(Cc2ccc(C)cc2)c(=O)c1=O | / | / | -5% | / | / | / | / | / | / | / | /
Cn1c(-c2cccc([N+](=O)[O-])c2)cnc1NCc1cccc(F)c1 | -2 | -5% | 20% | -11% | 28µM* | -4 | -9%[10.4 µM] | -21% | -5% | 3% | 5%
CC(C)(C)[C@H]1C=C(C(N)=O)O[C@@H](OCCCCO)C1 | 2 | -15% | 14% | 2% | -29% | -3 | / | / | / | / | /
SMILES | Shiga inhibitor | RE007 growth inh | TbPYK inhibitor | LmPK inhibitor | Giardia FBPA inh-1 | CHX counter | Giardia growth | Mammal cell tox | Giardia FBPA inh-2 | Rabbit FBPA inh | GAPDH coupling
Cn1c(=O)c2c(ncn2CC(=O)N/N=C/C=C/c2ccccc2[N+](=O)[O-])n(C)c1=O | 12 | 3% | 4% | -1% | 1% | 10 | / | / | / | / | /
Cc1nn2c(=S)[nH]nc2[nH]c1=O | -15 | -1% | ? | 13% | 11µM* | -3 | 0%[10.4 µM] | -7% | -7% | -6% | 9%
Nc1ncnc(NNC(=O)CNC(=O)c2c(F)cccc2Cl)c1[N+](=O)[O-] | -15 | 9% | 0% | 1% | 16µM* | 2 | -16% | -3% | -2% | 5% | 0%
Cc1nn(C)c(C(=O)N/N=C/c2ccccn2)c1[N+](=O)[O-] | -33 | 13% | 0% | -14% | / | 1 | / | / | / | / | /
CC(=O)Nc1ccc(Nc2cc(-c3ccccc3)nc3ncnn23)cc1 | 19 | 13% | -2% | 2% | -2% | 1 | / | / | / | / | /
COc1ccccc1CNc1ncccn1 | 2 | -9% | -4% | -1% | 18µM* | 2 | -2%[10.4 µM] | 18% | -3% | 2% | 6%

Assay outcomes from PubChem BioAssay.
